Screening data (PubChem BioAssay)
Sampled rows, rich in hits. Any-hit rate of the full collection: about 9.2%.
FLuc modulator: inhibits or activates purified firefly luciferase, miR-21 counter-screen | P08659 | purified FLuc, Km substrates, luminescence inhibition | Potency, µM (series often up to 57.5 µM), inactives show top-dose activity change, negative = inhibition, most hits filed as inhibitors | 360,000 compounds, 6.9% hits | AID 588342;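 also: plate controls were vehicle for no effect and reference inhibitor for full effect; nearly all actives have a fitted effect of over 55% in size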
Target sequence (P08659 whole entry, looked up): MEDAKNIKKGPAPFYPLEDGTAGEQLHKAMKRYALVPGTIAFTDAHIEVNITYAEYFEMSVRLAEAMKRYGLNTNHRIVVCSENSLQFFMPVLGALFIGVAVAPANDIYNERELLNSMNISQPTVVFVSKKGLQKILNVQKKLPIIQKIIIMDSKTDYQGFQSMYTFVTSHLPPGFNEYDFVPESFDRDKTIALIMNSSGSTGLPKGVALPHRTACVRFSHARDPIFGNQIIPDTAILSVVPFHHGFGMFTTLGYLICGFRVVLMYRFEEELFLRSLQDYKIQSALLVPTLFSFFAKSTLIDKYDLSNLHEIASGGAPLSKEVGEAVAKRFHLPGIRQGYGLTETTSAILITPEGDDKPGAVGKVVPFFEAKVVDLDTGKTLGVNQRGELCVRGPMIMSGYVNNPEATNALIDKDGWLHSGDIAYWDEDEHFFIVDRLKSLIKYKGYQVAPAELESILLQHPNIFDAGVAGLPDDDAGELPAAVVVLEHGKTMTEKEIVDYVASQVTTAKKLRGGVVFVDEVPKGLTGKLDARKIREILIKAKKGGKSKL
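Biochemical qHTS of compounds, final roughly 60 µM downward over six points, against 10 nM purified firefly luciferase using Km concentrations of substrates (10 uM D-luciferin, 10 uM ATP) in Tris acetate pH 7.5 buffer; luminescence output.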
NPC1 prom act: activates the NPC1 promoter. Huh7 NPC1 promoter luciferase reporter, 24 h. Potency, µM (top dose mostly 9.22 µM), without a hit: top-dose activation, most hits filed as activators. 320,000 compounds, 2.4% hits. AID 485313; also: % of control where 0% means no effect; nearly all actives have a fitted effect of over 60% in size
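Stable NPC1-promoter luciferase Huh7 line; cpd (DMSO) 24 h, 37 °C, 5% CO2; Amplite luciferase reagent 10 min RT; luminescence readout. qHTS format.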
SMN2 splice enh: increases expression of the SMN2 splice variant; AID 1458; HEK293 SMN2-luciferase splicing reporter, luminescence, 30-36 h; Potency, µM (series often up to 46.1 µM), inactives show top-dose activity change, positive = activation, most hits filed as activators; 210,000 compounds, 2.8% hits; also: % of control where 0% means no effect; nearly all actives have a fitted effect of over 55% in size
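HEK293 cells carry an SMN2 minigene-luciferase reporter in which exon 7 inclusion puts luciferase in frame. Cells were seeded at 2000 cells/well, attached for 10-12 hours, then exposed to compounds for 30-36 hours at 37C before ONE-Glo luminescence.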
ELG1 genotoxic: genotoxicity induction in ELG1-luciferase HEK293T cells | HEK293T ELG1-luciferase reporter, luminescence, 16 h | Potency, µM (series often up to 46 µM), for inactives: top-dose activity change, positive = activation, usual class: activators | 330,000 compounds, 1.3% hits; also: % of control where 0% means no effect; nearly all actives have a fitted effect of over 60% in size
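HEK293T cells expressing luciferase-tagged ELG1 were exposed to compound or DMSO vehicle for 16 hr at 37 °C and 5% CO2. Luciferase activity was then measured with ONE-Glo after 30 min at room temperature.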
ELG1 repair inh: blocks ELG1-dependent DNA repair in HEK293T cells | HEK293T ELG1-luciferase reporter, luminescence, 16 h; DNA damage induced by 5-fluorouridine | Potency, µM (doses to about 46.1 µM), for the others: at the top dose activity change, negative = inhibition, usual class: inhibitors | 330,000 compounds, 2.3% hits | AID 504467; also: % is scaled to controls: 0 for no effect and ±100 for the full control effect; nearly all actives have a fitted effect of over 55% in size
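5-Fluorouridine DNA damage + compound/DMSO, 2,000 cells/well, 16 h, 37 °C/5% CO2. ONE-Glo, 30 min RT, luminescence. Readout = decrease in reporter signal.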
Rab9 prom act: Rab9 promoter activation | 320,000 compounds, 2.8% hits | Potency, µM (titrated, usually from 9.22 µM), without a hit: at the top dose activation, negative = inhibition, most hits filed as activators | AID 485297 | Huh7 Rab9 promoter-luciferase reporter, luminescence, 24 h; also: % of control where 0% means no effect; nearly all actives have a fitted effect of over 60% in size
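Luciferase signal after 10 min detection reagent at ambient indicates Rab9 promoter upregulation; stably transfected Huh7 cells were treated 24 h with compound in DMSO at 37 °C, 5% CO2.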
Starred values were filed as active, the others as inactive; u = inconclusive; x = no result given; [ ] = remark or other dose. Calls follow the shape of the dose curve; as a rule, active = well fitted curve in the direction sought with a large enough effect; inconclusive = small, poorly fitted or top-dose-only effect, or another doubt; inactive = no such curve, though single readings can be large; an effect the other way counts as inactive or inconclusive. Potency is read from the fitted curve at half-maximal effect.

SMILES | FLuc modulator | NPC1 prom act | SMN2 splice enh | ELG1 genotoxic | ELG1 repair inh | Rab9 prom act
O=C1Cc2cc(S(=O)(=O)Nc3ccc(N4CCOCC4)cc3)ccc2N1 | x | x | x | -4% | 4% | x
O=C(Nc1ccccc1)Nc1cccc(Cl)c1 | 9.5µM* | u | 15% | u | u | 3.5µM*
CC(C)C(=O)O/N=C(\N)c1ccccn1 | -5% | 3% | 6% | 3% | 24% | -1%
Cc1ccccc1NC(=O)Cn1cc(S(=O)(=O)c2ccccc2)c(=O)c2ccccc21 | -3% | x | -2% | x | x | x
O=c1cc(-c2ccc(O)cc2)oc2ccc(O)cc12 | 12µM* | u | u | 10% | u | 3.5µM*
O=C(NN=C1c2ccccc2-c2ccccc21)c1cccc(Br)c1 | -4% | 0% | 11% | 12% | u | -3%
O=C(Nc1ccc(NC(=O)c2cc3ccccc3o2)cc1)c1ccccc1 | -1% | x | -15% | x | x | x
CS(=O)(=O)C1=NSC2=NC(=O)/C(=C\c3cccn3-c3ccc(Cl)cc3)C(=N)N21 | -1% | 0% | 10% | 1% | 16% | -10%
COC(=O)c1ccc(COc2cc(C)ccc2C)o1 | 11µM* | 29% | x | u | 0% | 13%
CCCCN(C(=O)CSc1nnnn1C)c1c(N)n(Cc2ccccc2)c(=O)[nH]c1=O | 5% | -3% | x | 0% | -10% | -4%
CC1=NN(c2ccccc2)C(=O)/C1=C/c1cc(C)n(C2CC2)c1C | 2.4µM* | 11% | 7% | 8% | -5% | 14%
Clc1ccc(-c2nc3cc(CN4CCCCC4)ccc3o2)cc1 | 11µM* | 1.8µM* | x | u | u | 2.8µM*
COc1ccc(C(=O)Nc2cc3c4c(c2)CC(=O)N4CCC3)cc1 | 21µM* | 8% | x | u | u | 22%
COC(=O)N/N=C/c1cn(CCCOc2ccccc2)c2ccccc12 | -20% | u | -23% | -5% | 16µM* | u
CN(CC(=O)Nc1cccc(F)c1)CC(=O)N1CCCCC1 | 2% | -2% | x | 4% | 0% | -1%
Cn1cc(C(=O)Nc2ccc3c(c2)CCC3)cn1 | 21µM* | 23% | x | u | u | 30%
COc1ccccc1NC(=S)NNC(=O)c1nn(C)c(C)c1Br | 15µM* | 14% | 22% | 7% | u | 0%
O=C(CSc1nccn1-c1ccc(F)cc1)Nc1ccc(OC(F)(F)F)cc1 | -1% | x | x | x | x | x
CC(C)C(NC(=O)c1cccs1)C(=O)NC1=NCCS1 (stereo not drawn) | 2% | 0% | -2% | 4% | 0% | -8%
CCS(=O)(=O)c1ccc(-c2cccc(NC(=O)COc3ccccc3)c2)nn1 | 1% | 0% | x | 6% | 14% | 0%
COc1ccc(C(=O)NCCn2cc(SCC(=O)Nc3cc(C)on3)c3ccccc32)cc1OC | -19% | 1% | -11% | -15% | u | -3%
O=C(COc1ccc(C(=O)c2ccccc2)cc1)NCC(=O)Nc1ccccc1Br | -2% | -1% | -17% | -8% | u | 0%
CCC(=O)Oc1ccc(C(=O)Nc2cccc(C(=O)NC(C)(C)C)c2)cc1 | 11µM* | -1% | 17% | -1% | -16% | 0%
Cc1ccc2nc(COc3ccccc3NC(=O)C(C)(C)C)cc(=O)n2c1 | 0% | x | x | x | x | x
Cc1ccccc1OCC(=O)NNC(=O)C1CCN(c2ncnc3sc(C)c(C)c23)CC1 | 2% | 2% | x | -36% | 21µM* | -2%
SMILES | FLuc modulator | NPC1 prom act | SMN2 splice enh | ELG1 genotoxic | ELG1 repair inh | Rab9 prom act
COc1cc2nc(NC(=O)c3ccc(S(=O)(=O)N4CCCC4)cc3)sc2cc1OC | 6% | x | x | x | x | x
Cc1nn(S(=O)(=O)c2ccc(F)cc2)c(C)c1S(=O)(=O)N1CCCCCC1 | 1% | x | x | x | x | x
CCOc1ccc(NC(=O)c2ccc(N3CC4CC(C3)c3cccc(=O)n3C4)c(NC(=O)CCN3CCOCC3)c2)cc1 (stereo not drawn) | 3% | 2% | x | 1% | 7.3µM* | 0%
CCCCNC(=O)/C=C/c1ccc(S(=O)(=O)Nc2ccc(OC)cc2)cc1 | 3% | -8% | 11% | 0% | -13% | -10%
COC(=O)Nc1nc2c(s1)CCCC2 | -17% | 16% | 28% | u | u | 15%
CO/N=C/CC(=O)c1cnc(-c2ccc(Cl)cc2)s1 | u | u | 25µM* | u | u | u
CCn1nc(C)c(CNC(=O)Nc2ccc3c(c2)OCO3)c1C | 24µM* | u | u | u | u | u
COCC[N+]1(C)CCCCC1 | -2% | -4% | 5% | 5% | 3% | 2%
Nc1c(C(=O)Nc2ccc3c(c2)OCCO3)nnn1CCc1ccccc1 | 15µM* | -2% | u | u | u | 10%
CC(NS(=O)(=O)c1ccc(OCC(=O)N2CCOCC2)cc1)c1ccccc1 (stereo not drawn) | 3% | 0% | -12% | 0% | 1% | -4%
COc1cccc(C(=O)NCc2nc(-c3ccccc3)no2)c1OC | -14% | x | -10% | x | x | x
Cc1ccc(C2=Nc3ccc(Br)cc3C(c3ccncc3)=NN2)cc1 | 27µM* | -3% | -99% | 3% | u | 27%
CC(C)(C)c1ccc(-n2ncc3c2CCCC3NC(=O)c2cnccn2)cc1 (stereo not drawn) | 24µM* | -15% | x | u | u | -14%
CCSC1=N/C(=C\c2ccc3c(c2)OCO3)C(=O)S1 | -19% | -1% | x | 3% | 0% | 1%
O=c1c2c(-c3ccccc3)csc2nc2n1CCC2 | 3% | -4% | 8% | -1% | -5% | -3%
COc1ccccc1C(=O)COC(=O)CN1C(=O)c2ccccc2C1=O | -2% | -5% | x | 1% | 2% | 2%
COc1ccc(S(=O)(=O)N(C)c2ccc(C(=O)Nc3cccnc3)cc2)cc1OC | -3% | 2% | x | -15% | 21µM* | -1%
